Laboratory results as given in PubChem BioAssay (EPA / NIEHS).
Active and inactive are the calls of the source. How the source made its calls: active means hit-call score of the fitted dose curve at least 0.9, where 1 is the maximum; inactive means score below 0.9.

Each molecule was assayed on Human Leukocyte Antigen - DR isotype (HLADR), HLA-DRA (gene 3122) (assay: BSK_BE3C_HLADR: BioMAP Diversity Plus: BE3C Assay for Human Leukocyte Antigen - DR isotype (HLADR) Biomarker Activity (AID 2283032)). Details: primary human bronchial epithelial cells; actives raise or lower the signal.
Procedure, shortened: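 Primary human bronchial epithelial cells (BE3C); 24 h chemical exposure; HLA-DR by ELISA; bidirectional curve fit vs DMSO baseline.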

**Q.** Which AC50 does the source give for `O=C(N[C@@H](c1ccccc1)[C@@H]1CCCCN1)c1cccc(C(F)(F)F)c1Cl` here?
**A.** The AC50 was 33.2 µM (active).

**Q.** With `COc1ccc(OC(F)(F)F)cc1CN[C@H]1CCCN[C@H]1c1ccccc1` as the molecule, how does the outcome read?
**A.** Its outcome is “inactive”.

**Q.** With `CCCCCCCCCCCCCCCCO` as the molecule, how does the outcome read?
**A.** Its outcome is “inactive”.

**Q.** How did the outcome turn out when `CC1=C(C)S(=O)(=O)CCS1(=O)=O` was run?
**A.** Its outcome is “inactive”.

**Q.** How did the outcome turn out when `O=C(O)c1cccnc1` was run?
**A.** The outcome was “inactive”.

**Q.** With `CC(=O)OCC(COC(C)=O)OC(C)=O` as the molecule, how does the outcome read?
**A.** Its outcome is “inactive”.

**Q.** `CC(=O)O` was tested. Which outcome did it give?
**A.** Its outcome is “inactive”.

**Q.** How did the outcome turn out when `Oc1ccc(O)cc1` was run?
**A.** The outcome was “inactive”.

**Q.** How did the outcome turn out when `O=C1CCCCC1` was run?
**A.** The outcome was “inactive”.

**Q.** How did the outcome turn out when `C/C=C/C=C/C(=O)O` was run?
**A.** The outcome was “inactive”.

**Q.** For `CCCCC(CC)COP(=O)(OCC(CC)CCCC)OCC(CC)CCCC` (stereo not drawn), which outcome is on record?
**A.** Its outcome is “inactive”.

**Q.** `CC(=O)S[C@H](C(=O)N[C@H]1Cc2ccccc2[C@H]2CCC[C@@H](C(=O)O)N2C1=O)C(C)C` was tested. Which outcome did it give?
**A.** The outcome was “inactive”.

**Q.** `CN(C)C(=O)NC1(c2ccccc2)CCN(CCC[C@]2(c3ccc(Cl)c(Cl)c3)CCCN(C(=O)c3ccccc3)C2)CC1` was tested. Which outcome did it give?
**A.** Its outcome is “inactive”.

**Q.** `CCCCCCCCCC[N+](C)(C)[O-]` was tested. Which outcome did it give?
**A.** The outcome was “inactive”.

**Q.** With `CC(C)c1cccc(C(C)C)c1NC(=O)NS(=O)(=O)c1cc(C(C)(C)O)co1` as the molecule, how does the outcome read?
**A.** Its outcome is “inactive”.

**Q.** For `OCC(O)CO`, which outcome is on record?
**A.** Its outcome is “inactive”.

**Q.** Which outcome does the source give for `Nc1nc(Cl)nc2c1ncn2[C@H]1C[C@H](O)[C@@H](CO)O1` here?
**A.** Its outcome is “inactive”.

**Q.** How did the outcome turn out when `CCCCCCCC(=O)OC` was run?
**A.** Its outcome is “inactive”.

**Q.** For `N[C@@H](Cc1c[nH]c2ccccc12)C(=O)O`, which outcome is on record?
**A.** The outcome was “inactive”.

**Q.** How did the outcome turn out when `CCCC(=O)O` was run?
**A.** The outcome was “inactive”.

**Q.** Which outcome does the source give for `Cc1cn([C@H]2C=C[C@@H](CO)O2)c(=O)[nH]c1=O` here?
**A.** Its outcome is “inactive”.

**Q.** For `O=NO`, which outcome is on record?
**A.** The outcome was “inactive”.

**Q.** For `Oc1ccccc1O`, which outcome is on record?
**A.** The outcome was “inactive”.

**Q.** `Cc1cc(SC2=C(O)C[C@@](CCc3ccc(N)cc3)(C(C)C)OC2=O)c(C(C)(C)C)cc1CO` was tested. Which outcome did it give?
**A.** The outcome was “inactive”.

**Q.** Which AC50 does the source give for `CCN(CC)CCOc1ccc(C(=C(Cl)c2ccccc2)c2ccccc2)cc1` here?
**A.** The AC50 was 15.2 µM (active).

**Q.** How did the outcome turn out when `CC(C)COC(=O)CCCCC(=O)OCC(C)C` was run?
**A.** The outcome was “inactive”.

**Q.** `O=C(O)CN(CC(=O)O)CC(=O)O` was tested. Which outcome did it give?
**A.** The outcome was “inactive”.

**Q.** `CS(=O)(=O)c1ccc([C@@H](C[C@H]2CCC(=O)C2)C(=O)Nc2cnccn2)cc1Cl` was tested. Which outcome did it give?
**A.** The outcome was “inactive”.

**Q.** With `CCCCCCC(C=O)=Cc1ccccc1` as the molecule, how does the outcome read?
**A.** Its outcome is “inactive”.

What follows are molecules tested on Vascular cell adhesion molecule 1 (VCAM1), VCAM1 (gene 7412) (assay: BSK_4H_VCAM1: BioMAP Diversity Plus: 4H Assay for Vascular cell adhesion molecule 1 (VCAM1) Biomarker Activity (AID 2283033;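 on outcome: cell-surface VCAM-1 protein measured by ELISA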)). Details: primary human endothelial cells (HUVEC); actives raise or lower the signal.
Procedure, shortened: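 HUVEC, 24 h post-dose; VCAM-1 by ELISA. Bidirectional curve fit vs DMSO baseline. Parallel SRB total-protein stain (0.1% SRB after 10% TCA fixation, 560 nm) for cytotoxicity.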

**Q.** With `O=C(N[C@@H](c1ccccc1)[C@@H]1CCCCN1)c1cccc(C(F)(F)F)c1Cl` as the molecule, how does the outcome read?
**A.** Its outcome is “inactive”.

**Q.** For `COc1ccc(OC(F)(F)F)cc1CN[C@H]1CCCN[C@H]1c1ccccc1`, which outcome is on record?
**A.** Its outcome is “inactive”.

**Q.** How did the outcome turn out when `CCCCCCCCCCCCCCCCO` was run?
**A.** The outcome was “inactive”.

**Q.** Which outcome does the source give for `CC1=C(C)S(=O)(=O)CCS1(=O)=O` here?
**A.** The outcome was “inactive”.

**Q.** For `O=C(O)c1cccnc1`, which outcome is on record?
**A.** Its outcome is “inactive”.

**Q.** For `CC(=O)OCC(COC(C)=O)OC(C)=O`, which outcome is on record?
**A.** The outcome was “inactive”.

**Q.** How did the outcome turn out when `CC(=O)O` was run?
**A.** Its outcome is “inactive”.

**Q.** For `Oc1ccc(O)cc1`, which AC50 is on record?
**A.** Its AC50 is 10.9 µM (active).

**Q.** Which outcome does the source give for `O=C1CCCCC1` here?
**A.** The outcome was “inactive”.

**Q.** With `C/C=C/C=C/C(=O)O` as the molecule, how does the outcome read?
**A.** The outcome was “inactive”.

**Q.** For `CCCCC(CC)COP(=O)(OCC(CC)CCCC)OCC(CC)CCCC` (stereo not drawn), which AC50 is on record?
**A.** Its AC50 is 6.21 µM (active).

**Q.** Which outcome does the source give for `CC(=O)S[C@H](C(=O)N[C@H]1Cc2ccccc2[C@H]2CCC[C@@H](C(=O)O)N2C1=O)C(C)C` here?
**A.** Its outcome is “inactive”.

**Q.** For `CN(C)C(=O)NC1(c2ccccc2)CCN(CCC[C@]2(c3ccc(Cl)c(Cl)c3)CCCN(C(=O)c3ccccc3)C2)CC1`, which outcome is on record?
**A.** Its outcome is “inactive”.

**Q.** With `CCCCCCCCCC[N+](C)(C)[O-]` as the molecule, how does the outcome read?
**A.** The outcome was “inactive”.

**Q.** Which outcome does the source give for `CC(C)c1cccc(C(C)C)c1NC(=O)NS(=O)(=O)c1cc(C(C)(C)O)co1` here?
**A.** Its outcome is “inactive”.

**Q.** Which outcome does the source give for `OCC(O)CO` here?
**A.** The outcome was “inactive”.

**Q.** Which outcome does the source give for `Nc1nc(Cl)nc2c1ncn2[C@H]1C[C@H](O)[C@@H](CO)O1` here?
**A.** Its outcome is “inactive”.

**Q.** Which outcome does the source give for `CCCCCCCC(=O)OC` here?
**A.** Its outcome is “inactive”.

**Q.** With `N[C@@H](Cc1c[nH]c2ccccc12)C(=O)O` as the molecule, how does the outcome read?
**A.** The outcome was “inactive”.

**Q.** `CCCC(=O)O` was tested. Which outcome did it give?
**A.** Its outcome is “inactive”.

**Q.** `Cc1cn([C@H]2C=C[C@@H](CO)O2)c(=O)[nH]c1=O` was tested. Which outcome did it give?
**A.** Its outcome is “inactive”.

**Q.** For `O=NO`, which outcome is on record?
**A.** Its outcome is “inactive”.

**Q.** With `Oc1ccccc1O` as the molecule, how does the AC50 read?
**A.** Its AC50 is 5.53 µM (active).

**Q.** For `Cc1cc(SC2=C(O)C[C@@](CCc3ccc(N)cc3)(C(C)C)OC2=O)c(C(C)(C)C)cc1CO`, which outcome is on record?
**A.** Its outcome is “inactive”.

**Q.** With `CCN(CC)CCOc1ccc(C(=C(Cl)c2ccccc2)c2ccccc2)cc1` as the molecule, how does the AC50 read?
**A.** Its AC50 is 11.6 µM (active).

**Q.** How did the outcome turn out when `CC(C)COC(=O)CCCCC(=O)OCC(C)C` was run?
**A.** Its outcome is “inactive”.

**Q.** With `O=C(O)CN(CC(=O)O)CC(=O)O` as the molecule, how does the outcome read?
**A.** Its outcome is “inactive”.

**Q.** Which outcome does the source give for `CS(=O)(=O)c1ccc([C@@H](C[C@H]2CCC(=O)C2)C(=O)Nc2cnccn2)cc1Cl` here?
**A.** Its outcome is “inactive”.

**Q.** For `CCCCCCC(C=O)=Cc1ccccc1`, which AC50 is on record?
**A.** Its AC50 is 33.5 µM (active).
